Here are results for 39 compounds from PubChem BioAssay (NCATS).

Results filed as inconclusive are left out. Entries that show only a call come without a potency. Values without a mark were called inactive. Active and inactive are the calls of the source. Calls come from the whole dose curve; as a rule, active = well fitted inhibition curve with a large enough effect; inconclusive = small, poorly fitted or top-dose-only effect; inactive = flat fitted curve, though single readings scatter. Where a SMILES comes first, the peptide text is derived from it. [ ]: non-standard residue; d: D form. ξ: configuration not given here. ξLac(3-iPr) = CC(C)CC(O)C(=O)O; NMeV = CN[CH](C(=O)O)C(C)C; βAla = NCCC(=O)O
Potency is the fitted concentration of half-maximal effect.

The experiment in a line: P-glycoprotein substrates identified in KB-8-5-11 adenocarcinoma cell line, qHTS therapeutic library screen (AID 1346987). Note: nearly all actives have a fitted effect of over 65% in size. The following applies: KB-8-5-11 (P-gp overexpressing) viability, CellTiter-Glo, 72 h; series mostly up to 44.5 µM. In a few lines:
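KB-8-5-11, a colchicine-selected P-gp-overexpressing KB-3-1 subline, was grown without colchicine for the assay. Cells were seeded at 500 cells/well, dosed in concentration-response and incubated 72 h at 37 degree C, 5% CO2. Viability was read by CellTiter-Glo luminescence.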
For orientation: Quantitative high-throughput screening tests each substance at several concentrations.
`C/C=C/c1ccc2c(c1)[C@@H](C)[C@H](c1ccc(O)cc1)O2`: the Potency entry is “inactive”. On the same count and under the same terms, for `CCOC(=O)C(CCc1ccccc1)NC1CSC(c2cccs2)CN(CC(=O)O)C1=O` (centres undefined) the value was “inactive”; for `CC(=O)NC1C(OC(C)(C)C2CCC3(C)C=C(C4CCC5C4(C)CC(O)C4OC(C(C)(C)O)CCC45C)CCC3O2)OC(CO)C(O)C1O` (centres undefined), “inactive”. Same read-out and setting: for `CC1CC[C@]2(C(=O)O)CC[C@]3(C(=O)O)C(=CCC4[C@@]5(C)CC[C@H](O[C@@H]6O[C@H](CO)[C@@H](O)[C@H](O)[C@H]6O)C(C)(C)C5CC[C@]43C)C2C1C` (some centres undefined) the value was “inactive”; for `C=CC(C)(O)CC[C@H]1C(=C)CCC2[C@](C)(C(=O)O)CCC[C@@]21C` (some centres undefined), “inactive”; for `CC1(C)CCCC2(C)C1CC=C1C(=O)OC(O)C12O` (centres undefined), “inactive”. On the same count and under the same terms, the entry for `CC1=C(C(=O)O)/C(=C\CO[C@@H]2O[C@H](CO)[C@@H](O)[C@H](O)[C@H]2O)C(OC(=O)/C=C\c2ccc(O)cc2)C1` (some centres undefined) is “inactive”; for `COC(=O)/C=C/C12COC(C)(C)C1C(O)C(OC(C)=O)C1(C)C2CCC2(C)C(c3ccoc3)OC(=O)C3OC321` (centres undefined) it is “inactive”. Take `CC(C)CC1OC(=O)C2CCCN2C(=O)CCNC(=O)C(Cc2ccccc2)NC(=O)C(C(C)C)N(C)C(=O)C(C(C)C)N(C)C1=O` (centres undefined) (cyclo([ξLac(3-iPr)][NMeV][NMeV]F[βAla]P); configuration not given here): the Potency result was “inactive”.

As to `CC(C)S(=O)(=O)NC[C@H](C)c1ccc(NC(=O)c2cc(F)cc(F)c2)cc1`, the Potency entry is “inactive”.

For `CC(=O)OC1CC2(C)C3=CCC4(C)C5C(O)C(O)C(C(C)C)C5(C)CCC4(C)C3CCC2C(C)(C)C1OC1OC(CO)C(O)C(O)C1O` (centres undefined), the Potency result is “inactive”. `CCOCc1cc(OC)c(-c2ccc(C[C@H](NC(=O)c3c(F)cccc3F)C(=O)O)cc2)c(OC)c1`: the Potency result is “inactive”. Still for that read-out and setting: the entry for `COc1ccc(CCC(=O)c2c(O)cc(O)cc2O[C@@H]2O[C@H](CO)[C@@H](O)[C@H](O)[C@H]2O)cc1` is “inactive”; for `N[C@@]1(C(=O)O)CC[C@H]2[C@H](C(=O)O)[C@H]21` it is “inactive”. The same measure, in the same setting: for `O=C(O)CC(=O)OC[C@H]1O[C@@H](Oc2ccc3c(c2)OC[C@H]2c4cc5c(cc4O[C@@H]32)OCO5)[C@H](O)[C@@H](O)[C@@H]1O` the value was “inactive”; for `C/C=C/C=C/C(O)=C1\C(=O)[C@]2(C)C3C(C(=O)CC/C=C/C)=C(O)C4(C)C1[C@]1(C)O[C@@]4(O)[C@@]3(C)O[C@@]12O`, “inactive”; for `CNC(=S)NS(=O)(=O)c1cc(CCNC(=O)c2cc(Cl)ccc2OC)ccc1OC`, “inactive”.

As for `CC(=O)NC[C@H]1CN(c2ccc(N3CCN(C(=O)CO)CC3)c(F)c2)C(=O)O1`, the Potency result is “inactive”. Still for that read-out and setting: the entry for `O=C(O)c1cc2cccc([N+](=O)[O-])c2[nH]1` is “inactive”. `COc1ccc([C@@]2(O)c3c(ccc4c3OC(C)(CCC=C(C)C)C=C4)NC(=O)[C@@H]2OC)cc1` (some centres undefined): the Potency result is “inactive”. On the same count and under the same terms, for `Cc1ccc(S(=O)(=O)c2ccc([N+](=O)[O-])o2)cc1` the value was 4.61 µM (active); for `COC(=O)C[C@H]1C(C)(C)[C@H](OC(C)=O)C2CC3=C4CC(=O)O[C@@H](c5ccoc5)[C@]4(C)CCC3[C@@]1(C)C2=O` (some centres undefined), “inactive”. In the case of `COC(=O)C12C(=O)C(C)=C(O)C1(C)C(C)=CC1C3(CO)CCC(O)C(C)(C)C3CCC12C` (centres undefined), the Potency result is “inactive”. Still for that read-out and setting: for `CC(=O)O[C@@H]1c2c(C)coc2C(=O)[C@@]23O[C@@H]2CC[C@H](C)[C@@]13C` the value was “inactive”; for `N#Cc1ccc(-c2cnc3[nH]cc(NC(=O)c4cccnc4)c3c2)cc1`, “inactive”; for `C=C1CCC2C(C)(C)CCC[C@]2(C)[C@H]1C/C=C(\CO)C(=O)C(=O)O` (some centres undefined), “inactive”.

As to `C=C(C)C1CC[C@]2(C(=O)O)CC[C@]3(C(=O)O)[C@H](CCC4[C@@]5(C)CC[C@H](O)C(C)(C)C5CC[C@]43C)C12` (some centres undefined), the Potency entry is “inactive”. Same read-out and setting: for `CC(O)c1cc(C(=O)N[C@@H](C)Cn2ccc(-c3ccc(C#N)c(Cl)c3)n2)n[nH]1` (some centres undefined) the value was “inactive”.

As for `Cc1csc(NC(=O)c2ccc(COc3cccc(Cl)c3)o2)n1`, the Potency entry is “inactive”. Turning to `O=C(O)C1CN(Cc2ccc(-c3nc4cc(Cc5ccccc5F)ccc4s3)c(F)c2)C1`, the activity change, negative = cytotoxicity is 0.617% [at 9.29 µM]. As to `c1ccc(-c2csc(N3CCOCC3)n2)cc1`, the Potency result was “inactive”. On the same count and under the same terms, for `CC(C)c1nnc(-c2ccc(-c3ccccc3)nc2)n1-c1cccc2nonc12` the value was “inactive”. With `O=C(O)c1ccc(OC2OC(CO)C(O)C(O)C2O)cc1` (centres undefined), the Potency entry is “inactive”.

Consider `C/C=C/C=C/C=C/C(=O)OC1C=C(C=O)C(O)(C(=O)O)C2(C)CCCC(C)(C)C12` (centres undefined), for which the Potency result is “inactive”. Regarding `Cc1cccc(Oc2cnc(=O)[nH]c2)c1`, the Potency result was “inactive”.

On to `CC(=O)O[C@@H]1[C@@H](CO)O[C@@](CO)(O[C@H]2O[C@H](COC(=O)/C=C/c3ccccc3)[C@@H](O)[C@H](O)[C@H]2O)[C@H]1O`, for which the Potency entry was “inactive”. Same read-out and setting: the entry for `COc1cc(O)c([C@@H](CC(=O)N2CC(C)CC(C)C2)c2ccc3c(c2)OCO3)c(OC)c1` (some centres undefined) is “inactive”. Same read-out and setting: the figure for `O=C(CC(c1ccccc1)c1ccccc1)N1CCN(C(c2ccccc2)c2ccccc2)CC1` is 16.4 µM (active).

For the compound `CC1CC(O)/C=C/C(O)C(O)CC(=O)Cc2c(Cl)c(O)cc(O)c2C(=O)O1` (centres undefined), the Potency entry was “inactive”.
